High-throughput results (PubChem)
TWEAK-Fn14 inh = blocks TWEAK-Fn14 interaction in a reporter cell assay. inhibition, % at 10 µM. 2% of 360,000 active. TWEAK-stimulated Fn14 reporter cells, luciferase luminescence, 8 h; in the data active = inhibition above about 50%
Peg3 promoter = inhibitors of Peg3 promoter; HeLa PEG-Prom luciferase reporter, luminescence, overnight; inhibition, % at 20 µM; 1.7% of 360,000 active; AID 588405;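 active = inhibition of at least 50% at 20 µM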
TROY signal inh = blocks TROY-dependent signaling in reporter cells; Q293 LMP1-TROYcd NF-kB luciferase reporter, 4 h; inhibition, % at 10 µM; 0.98% of 360,000 active;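 active = compounds whose plate-normalised and pattern-corrected inhibition of the luciferase reporter signal at the single screening dose is 50% or more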
HIF-2a block = HIF-2a inhibition | 786-0 RCC cells HIF-2a reporter, luciferase luminescence, overnight | inhibition, % at 18.8 µM | 0.72% of 360,000 active;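 active = inhibition of the luminescence signal of 40% or more relative to plate controls, in a single-dose primary screen at 18.75 µM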
KKLEB tox = reduces viability of KKLEB cystic fibrosis airway cells; KKLEB CF airway cells viability, ATPlite luminescence, overnight; active compounds read low; cells stimulated with P. aeruginosa culture filtrate; activity change (cytotoxicity), % at 5 µM; 0.36% of 360,000 active;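 active = corrected activity change at or below -50% at 5 µM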
CF NFkB inh = blocks PAF-induced NF-kB reporter in cystic fibrosis cells. KKLEB NF-kB-GFP reporter, GFP fluorescence overnight. inhibition, % at 5 µM. 0.86% of 360,000 active;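 active = at least 50% inhibition at 5 µM, scaled per plate between neutral and stimulator controls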;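 also: PAF is a Pseudomonas aeruginosa culture filtrate used as stimulus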
Mdm2-MdmX confirm = confirmation of inhibitors of human Mdm2/MdmX interaction, set 2; 99% of 740 active; SaOS-2 split-luciferase Mdm2/MdmX complementation, luminescence; inhibition, % at 8 µM; shares compounds with HIF-2a block;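 active = mean inhibition of the luminescence signal across two replicates at or above 26 percent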
HIF-2a conf = HIF-2a inhibition, single concentration confirmation | shares compounds with HIF-2a block | 786-0 RCC cells, HIF-2a luciferase reporter luminescence, overnight | inhibition, % at 18.8 µM | 56% of 1,800 active;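 active = mean inhibition across four replicates of at least 40 percent at the single tested concentration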
HIF-1a cs = inhibits HIF-1a reporter, a counter-screen for HIF-2a inhibitors; shares compounds with HIF-2a block; 72% of 1,800 active; MiaPaCa-2 HIF-1a luciferase reporter, desferoxamine, overnight; inhibition, % at 18.8 µM;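 active = mean inhibition of the reporter signal across four replicates at the single tested dose of 50% or more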
Numbers stand for hits; – = inactive; · = no result given. Rows were chosen to be rich in hits. Some 3.9% of all compounds tested hit in one or more screens of this group.

SMILES | TWEAK-Fn14 inh | Peg3 promoter | TROY signal inh | HIF-2a block | KKLEB tox | CF NFkB inh | HIF-2a conf | HIF-1a cs | others
COc1ccc(C(=O)c2ccc(CC(=O)O)s2)cc1 | – | – | – | 59.4 | – | – | 66.2 | 60.6
Cc1nn(C)c(C)c1CN(C)C(=O)c1cnn2c1NC(c1ccccc1)CC2C(F)(F)F (stereo unspecified) | – | – | – | 43 | – | – | – | –
Cn1nnnc1Sc1ncnc2scc(-c3ccc(Cl)cc3)c12 | 75 | 95 | 64 | 86 | – | – | 99 | 102 | Mdm2-MdmX confirm=103
O=C(c1ccc(NC(=S)Nc2ccc(Cl)c(Cl)c2)cc1)N1CCCC1 | – | – | – | – | – | – | · | ·
O=C(CSc1nnc(-c2ccccc2)o1)Nc1ccccc1F | 57.0 | – | – | 49.0 | – | – | 66.4 | 60.8
CC(C)NC(=O)c1cccc(Cn2cc(Cl)cn2)c1 | – | – | – | – | – | – | · | ·
CC(=NNC(=S)Nc1ccccc1)c1ccccn1 | – | – | – | 71 | – | – | – | –
CCCNC(=O)Cc1c(C)n(C(=O)c2ccc(Cl)cc2)c2ccc(OC)cc12 | – | – | – | – | – | – | · | ·
O=[N+]([O-])c1cc(S(=O)(=O)C(F)(F)F)ccc1Sc1nc2ccccc2s1 | – | 110 | – | 56 | – | – | – | 101
O=[N+]([O-])c1nn(-c2ccc3c(c2)OCCO3)n(O)c1=Nc1ccccc1 | 104 | 76 | 88 | 82 | – | – | 90 | 100 | Mdm2-MdmX confirm=95
CN(c1ccccc1)c1ccc(/C=C(\C#N)c2nnc3n2CCCCC3)cc1[N+](=O)[O-] | – | – | – | – | – | – | · | ·
CC(OC(=O)CCCSc1nc2ccccc2s1)C(=O)NC(N)=O (stereo unspecified) | – | – | – | 50 | – | – | 85 | 63
O=C(Nc1ccc(N2CCN(C(=O)c3cccs3)CC2)cc1)c1ccc([N+](=O)[O-])o1 | – | 107 | – | 98 | -56 | 107 | 99 | 104
CCOC(=O)c1c(C)nn(-c2ccc(NC(=O)c3c(C)noc3C)cc2)c1C | – | – | – | 66 | – | – | 80 | –
CCSc1nc(N2CCOCC2)c2ccccc2n1 | – | – | – | – | – | – | · | ·
Cc1ccc(S(=O)(=O)N2CCCCC2)cc1NC(=O)Cn1ncc(Cl)c(Cl)c1=O | 100 | 109 | 80 | 94 | -89 | 104 | 99 | 104 | Mdm2-MdmX confirm=103
Cn1c(=O)c(C(=O)c2ccccc2)nc2ccccc21 | – | – | – | – | – | – | · | ·
CN1Cc2cc(C(=O)c3ccccc3O)cnc2NC1=O | – | – | – | – | – | – | · | ·
CCOc1cc2[nH]c(=S)n(C(C)C)c(=O)c2cc1OCC | – | – | – | – | – | – | · | ·
CCOC(=O)COc1c(Br)cc(/C=C2\SC(=O)N(CC(=O)N3CCCC3)C2=O)cc1OC | – | – | – | 49 | – | – | – | –
COC(=O)c1sc(-c2ccc(Cl)cc2)cc1NC(=O)c1ccccc1C(=O)O | – | – | – | – | – | – | · | ·
COC(=O)c1ccc2nc(NC(=O)C3CCCCC3)sc2c1 | – | – | – | – | – | – | · | ·
c1ccc2c(c1)COC(CNC1CCCCC1)OC2 | – | – | – | – | – | – | · | ·
CC1=CC(C)(C)Nc2ccc(OC(=O)C(C)N3C(=O)c4ccccc4C3=O)cc21 (stereo unspecified) | – | – | – | 78 | – | – | 90 | 94
Cc1ccc(CSCc2nc3ccccc3[nH]2)cc1 | – | – | – | – | – | – | · | ·
SMILES | TWEAK-Fn14 inh | Peg3 promoter | TROY signal inh | HIF-2a block | KKLEB tox | CF NFkB inh | HIF-2a conf | HIF-1a cs | others
COc1ccc(C(=O)/C=C/C(=O)N(CC(=O)NC2CCCCC2)CC2CCCO2)c(O)c1 (stereo unspecified) | 84 | 106 | 50 | 94 | – | – | 99 | 107
COc1ccc(/C=N/OC(=O)Nc2ccccc2OC)cc1 | – | – | – | – | – | – | · | ·
Cc1ccc(-c2nc3ncccc3o2)cc1NC(=O)c1ccc([N+](=O)[O-])o1 | – | 56.8 | – | 53.5 | – | – | – | 102.1
Cc1ccc(N(CC(=O)NCCc2ccc(F)cc2)S(=O)(=O)c2ccc(Cl)c([N+](=O)[O-])c2)c(C)c1 | 52.8 | 104.0 | – | 92.2 | – | – | – | 107.7
CCN1CCN(Cc2c(O)ccc3c2O/C(=C\c2ccccc2)C3=O)CC1 | – | – | – | – | – | – | · | ·
COc1ccc(CNC[C@@H](CCCCN(C)Cc2ccc(OC)cc2)N2C[C@H](c3ccccc3)N(CCc3ccc(Cl)c(Cl)c3)C(=O)C2=O)cc1 | 97 | 98 | – | 97 | -95 | 62 | · | · | Mdm2-MdmX confirm=103
O=c1c2ccc(Cl)cc2nc2n1CC/C2=C\c1cccc(O)c1 | – | – | – | – | – | – | · | ·
Cc1ccc(C(C(=O)NCc2ccco2)N(C(=O)CNC(=O)c2cccs2)c2ccc(C)cc2)cc1 (stereo unspecified) | – | – | – | – | – | – | · | ·
COc1ccc(CCNC(=O)c2ccc3c(c2)OCCO3)cc1 | – | – | – | – | – | – | · | ·
COc1ccc(C(C)=O)cc1CN1C(=O)C(Cc2ccccc2)ON=C1c1ncccc1C (stereo unspecified) | – | – | – | – | – | – | · | ·
O=C(NCc1ccccc1F)c1cccc(S(=O)(=O)N2CCCCC2)c1 | – | – | – | – | – | – | · | ·
O=C(CCl)Nc1ccc(-c2ccccc2)cc1 | – | 104 | – | – | – | – | · | · | Mdm2-MdmX confirm=102
CC1NC(=S)N(Cc2ccccc2)C1=O (stereo unspecified) | – | – | – | – | – | – | · | ·
COc1cc2c3nnc(-c4ccccc4)c-3cn(Cc3ccc(F)cc3)c2cc1OC | – | – | – | – | – | – | · | ·
COc1cc2nc(N(CCCN(C)C)C(=O)c3ccc(S(=O)(=O)N4CCc5ccccc5C4)cc3)sc2cc1OC | – | – | – | – | – | – | · | ·
CC(=O)Nc1sc2c(c1C#N)CCCC2 | – | – | – | – | – | – | · | ·
CC(C)Cc1nc2oc3c(Cl)ncnc3c2c2c1CCCC2 | – | 113 | 73 | 75 | – | – | 45 | 100
COc1ccc(NS(=O)(=O)c2cccc(NC(=O)CCC(=O)c3cccs3)c2)cc1 | – | – | – | – | – | – | · | ·
Cn1cncc1C#Cc1c(C=O)n(C)c2ccccc12 | – | – | – | – | – | – | · | ·
CCOc1ccc(N=C(NN)c2ccc3ccccc3n2)cc1 | 94 | – | 87 | 49 | – | – | 45 | 66
COc1ccc(Cl)cc1N(CC(=O)NC(C)(C)C)S(=O)(=O)c1ccc(C)c([N+](=O)[O-])c1 | – | – | – | – | – | – | · | ·
